How the values were obtained:
Settings in all cases: concentration: 1 μM, replicates: in singlicate; n = 1
[1] = test system: ADCK4
[2] = test system: AKT1
[3] = test system: AKT2
[4] = test system: AKT3
[5] = test system: ALK
[6] = test system: T1, AMPK-alpha1
T1 construct: gene PRKAA1

[7] = test system: T2, AMPK-alpha2
T2 construct: gene PRKAA2

[8] = test system: ANKK1
[9] = test system: T3, ARK5
T3 construct: gene NUAK1

[10] = test system: T4, ASK1
T4 construct: gene MAP3K5
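Note: KINOMEscan kinase panel screen.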

Row | Compound | %Inh [1] [%] | %Inh [2] [%] | %Inh [3] [%] | %Inh [4] [%] | %Inh [5] [%] | %Inh [6] [%] | %Inh [7] [%] | %Inh [8] [%] | %Inh [9] [%] | %Inh [10] [%]
1 | CC(C)NCC(Cc1ccccc1)NC(=O)c1cc(Br)c(-c2ccnc3[nH]ccc23)s1.Cl.Cl (centres unmarked) [GSK1383281] | 87 | 90 | 73 | 86 | 32 | 57 | 41 | 17 | 62 | 0
2 | CNc1nccc(-c2ccc3c(N)n[nH]c3c2)n1 [GSK2206003] | 26 | 0 | 0 | 0 | 33 | 0 | 0 | 33 | 0 | 0
3 | CCn1c(-c2nonc2N)nc2c(-c3ccccc3)ncc(OCCCN)c21.O=C(O)C(F)(F)F.O=C(O)C(F)(F)F [GSK260205] | 26 | 72 | 75 | 74 | 25 | 0 | 0 | 0 | 0 | 0
4 | CN(C)c1ncnc2nc[nH]c12 [SKF-31736] | 19 | 0 | 0 | 0 | 0 | 0 | 0 | 0 | 0 | 0
5 | Cc1ccc(C)c(NC(=O)Nc2ccc(C)c(-c3ccc(C(=O)Nc4ccncc4)cc3)c2)c1 [GSK1398473] | 25 | 0 | 0 | 0 | 38 | 15 | 0 | 0 | 17 | 0
6 | Cc1ccc(NC(=O)c2cccc(N3CCCCC3)c2)cc1-c1ccc(C(=O)NCC2CC2)cc1 [GSK1917008] | 1 | 0 | 8 | 2 | 19 | 0 | 28 | 3 | 28 | 12
7 | Fc1cc(Cl)ccc1Nc1ccnc2cc(-c3ccc(CN4CCOCC4)o3)ccc12 [GW560109] | 13 | 0 | 0 | 19 | 62 | 0 | 21 | 16 | 4 | 16
8 | O=C(O)C(F)(F)F.O=c1[nH]ccc2nc(N[C@@H]3CCNC3)nc(Nc3cc(Cl)cc(Cl)c3)c12 [GSK2188764] | 14 | 0 | 0 | 0 | 90.5 | 87 | 90 | 97.1 | 99.5 | 0
9 | CC(=O)Nc1cn2nc(Oc3cccc(NC(=O)c4cccc(C(F)(F)F)c4)c3)ccc2n1 | 9 | 20 | 0 | 16 | 9 | 0 | 8 | 0 | 12 | 0
10 | Nc1ncc(-c2ccc3nccc(-c4ccncc4)c3c2)cc1S(=O)(=O)N1CCCCC1 [GSK1693850] | 33 | 0 | 1 | 0 | 22 | 0 | 1 | 35 | 0 | 14
11 | N#CC1(c2cccc(C(=O)Nc3cccc(Oc4ccc5nc(NC(=O)C6CC6)sc5n4)c3)c2)CC1 | 2 | 27 | 6 | 0 | 15 | 17 | 27 | 0 | 0 | 0
12 | Cc1nn2c(=O)cc(N3CCO[C@H](C)C3)nc2n1Cc1cccc(Cl)c1Cl [GSK2373693] | 2 | 0 | 7 | 4 | 22 | 0 | 11 | 0 | 0 | 8
13 | COc1cc(Nc2ccnc3cc(-c4ccncc4)ccc23)cc(OC)c1OC.Cl [GW494610] | 14 | 0 | 10 | 0 | 29 | 5 | 32 | 0 | 12 | 0
14 | Nc1cccc(-c2ccc3c(N)n[nH]c3c2)c1 [GSK2193613] | 16 | 0 | 0 | 23 | 0 | 0 | 16 | 16 | 0 | 0
15 | COc1ccc(C2=C(Nc3cccc(O)c3)C(=O)NC2=O)cc1 [SB-390766] | 9 | 0 | 12 | 0 | 73 | 100 | 10 | 32 | 0 | 35
16 | COc1cccc2c(-c3ccncc3)c(-c3ccc(F)cc3)nn12 [GW468513] | 38 | 0 | 34 | 5 | 27 | 0 | 18 | 11 | 19 | 0
17 | COc1ccc(C)c(Nc2ccnc(Nc3ccc(-c4cnc[nH]4)cc3)n2)c1.Cl [GW784041] | 53 | 14 | 0 | 8 | 0 | 30 | 0 | 0 | 99.3 | 0
18 | Cc1ccc(O)cc1Nc1ccnc2cc(-c3ccc(CN4CCCCC4)o3)ccc12 [GW557777] | 88 | 0 | 3 | 0 | 0 | 0 | 0 | 0 | 0 | 37
19 | CN(c1ccc2c(c1)nc(NCc1ccccc1)n2C)c1ccnc(Nc2ccc(CS(C)(=O)=O)cc2)n1.Cl [GW811603] | 7 | 0 | 0 | 1 | 49 | 2 | 0 | 0 | 0 | 9
20 | Cn1cc(-c2cnc(N)c3c(-c4ccc5c(c4)CCN5C(=O)Cc4ccccc4)csc23)cn1 [GSK2593074] | 0 | 14 | 0 | 8 | 0 | 17 | 0 | 0 | 3 | 21
21 | Cl.N#CCc1ccc(Nc2nccc(Nc3ccc(Oc4ccccc4)cc3)n2)cc1 [GW639905] | 72 | 0 | 4 | 0 | 40 | 0 | 0 | 98.9 | 0 | 0
22 | Cc1ccc(NC(=O)c2ccnc(N3CCCCC3)c2)cc1-c1ccc(C(=O)NCC2CC2)cc1 [GW775610] | 0 | 0 | 0 | 0 | 10 | 19 | 0 | 0 | 2 | 0

Row | Compound | %Inh [1] [%] | %Inh [2] [%] | %Inh [3] [%] | %Inh [4] [%] | %Inh [5] [%] | %Inh [6] [%] | %Inh [7] [%] | %Inh [8] [%] | %Inh [9] [%] | %Inh [10] [%]
23 | CN(c1ccc(F)c(NC(=O)c2cccc(OC(C)(C)C#N)c2Cl)c1)c1ccc2nc(NC(=O)C3CC3)sc2n1 | 0 | 2 | 4 | 0 | 46 | 0 | 0 | 0 | 0 | 0
24 | CN(c1ccc(NC(=O)N2CCN(CCCN3CCOCC3)CC2)cc1)c1ccnc(Nc2ccc(CS(C)(=O)=O)cc2)n1.Cl [GW830899] | 5 | 0 | 0 | 0 | 0 | 0 | 12 | 0 | 0 | 0
25 | Nc1ncc(-c2cn[nH]c2)c2scc(-c3ccc4c(c3)CCN4C(=O)Cc3ccccc3)c12 [GSK2593067] | 0 | 0 | 2 | 0 | 0 | 11 | 16 | 1 | 26 | 5
26 | CC(C)c1nc(-c2cccc(NS(=O)(=O)c3c(F)cccc3F)c2)c(-c2ccnc(Nc3ccc(N4CCOCC4)nc3)n2)s1.Cl [GSK1723980] | 100 | 0 | 11 | 0 | 19 | 74 | 91.4 | 5 | 1 | 0
27 | Cc1ccc(-c2ccc3occ(-c4ccc(S(C)=O)cc4)c3c2)nn1 (centres unmarked) | 0 | 2 | 12 | 9 | 0 | 0 | 1 | 0 | 16 | 0
28 | Cl.Cl.NCC(NC(=O)c1cc(-c2cccnc2)c(-c2ccnc3[nH]ccc23)s1)c1ccccc1 (centres unmarked) [GSK1323434] | 71 | 7 | 10 | 86 | 23 | 0 | 0 | 0 | 0 | 0
29 | Cc1cccc(Nc2nc(N[C@H]3CCCC[C@H]3N)ncc2C(N)=O)c1.Cl [GSK986310] | 29 | 0 | 28 | 0 | 61 | 39 | 29 | 95.7 | 40 | 0
30 | CCNC(=O)/C=C/c1n[nH]c2cc(Sc3ccccc3C(=O)NC)ccc12 | 0 | 6 | 18 | 3 | 2 | 7 | 14 | 5 | 10 | 0
31 | COC(=O)Nc1nc2cc(Oc3ccc(NC(=O)Nc4cccc(SC)c4)cc3)ccc2[nH]1.Cl [GW697999] | 48 | 0 | 0 | 0 | 25 | 5 | 0 | 10 | 0 | 2
32 | COc1ccc(NC(=O)c2ccoc2)cc1-c1ccc(C(=O)NCC2CC2)cc1 [GW810437] | 0 | 15 | 0 | 0 | 0 | 19 | 0 | 7 | 0 | 30
33 | O=C1NC(=O)C(c2ccccc2Cl)=C1Nc1cccc(Cl)c1 [SB-342409] | 0 | 0 | 100 | 0 | 41 | 0 | 11 | 0 | 14 | 8
34 | O=C(O)C(F)(F)F.O=c1[nH]ccc2nc(N[C@@H]3CCNC3)nc(Nc3ccc4c(c3)S(=O)(=O)CC4)c12 [GSK2181306] | 15 | 0 | 0 | 47 | 86 | 89 | 81 | 97.4 | 99.9 | 0
35 | CS(=O)(=O)c1cccc(CNc2nc(Nc3ccc4c(c3)CCC(=O)N4)ncc2C(F)(F)F)c1 | 4 | 0 | 0 | 0 | 0 | 7 | 0 | 3 | 86 | 0
36 | NCCC(NC(=O)c1cc(Br)c(-c2ccnc3[nH]ccc23)s1)c1ccccc1.O=C(O)C(F)(F)F.O=C(O)C(F)(F)F (centres unmarked) [GSK1307810] | 60 | 91.6 | 52 | 87 | 50 | 52 | 34 | 0 | 18 | 15
37 | c1ccc(Oc2ccc(Nc3ccnc4cc(-c5ccc(CN6CCCCC6)o5)ccc34)cc2)nc1 [GW567143] | 8 | 0 | 14 | 0 | 26 | 0 | 0 | 9 | 12 | 0
38 | CN(c1ccc(NC(=O)Nc2cccc(Cl)c2)cc1)c1ccnc(N)n1.Cl [GW830707] | 6 | 23 | 3 | 12 | 0 | 0 | 18 | 0 | 0 | 2
39 | O=C(Nc1n[nH]c2nc(-c3ccccc3)ccc12)C1CC1 [SB-708999] | 12 | 14 | 9 | 0 | 3 | 17 | 12 | 63 | 8 | 18
40 | CC(C)(C)c1ccc(C(=O)Nc2cn3cc(-n4ccnc4)ccc3n2)cc1 | 19 | 6 | 0 | 0 | 0 | 14 | 0 | 82 | 2 | 80
41 | Cc1ccc(Nc2ccnc(Nc3ccc(C)c(F)c3)n2)cc1O.Cl [GW582868] | 74 | 0 | 0 | 0 | 38 | 0 | 0 | 0 | 40 | 0
42 | CN1CCN(Cc2ccc(NC(=O)Nc3ccc(N(C)c4ccnc(Nc5ccc(CS(C)(=O)=O)cc5)n4)cc3)cc2)CC1.Cl [GW827654] | 34 | 0 | 0 | 0 | 47 | 34 | 34 | 80 | 8 | 0
43 | O=C(Nc1c(F)cccc1F)c1cc(C(=O)c2ccccc2F)c[nH]1 [GSK1326180] | 20 | 0 | 0 | 0 | 33 | 0 | 0 | 2 | 0 | 8
44 | O=C(Nc1n[nH]c2nc(-c3cccc(O)c3)ccc12)C1CC1 [SB-711805] | 0 | 0 | 0 | 4 | 0 | 0 | 0 | 0 | 0 | 0
